Source: PubChem BioAssay (EPA / NIEHS)
Active and inactive are the calls of the source. Rule for the calls: active = hit-call score of the fitted dose curve at least 0.9, where 1 is the maximum; inactive = score below 0.9.

What follows are compounds tested on Monocyte Chemoattractant Protein-1 (MCP1), CCL2 (gene 6347) (assay: BSK_3C_MCP1: BioMAP Diversity Plus: 3C Assay for Monocyte Chemoattractant Protein-1 (MCP1) Biomarker Activity (AID 2283017)). Conditions: primary human endothelial cells (HUVEC); actives raise or lower the signal.
In short: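 Endothelial cells from human umbilical vein are dosed with chemical, cultured 24 h, then assayed for MCP-1 by ELISA; both increases and decreases are modelled against DMSO controls.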

Structure (SMILES) | outcome | AC50
Cc1cccc(C)c1O | inactive | 
CCCCCCOCCO | inactive | 
O=[N+]([O-])C(CO)(CO)CO | inactive | 
C1CCC(SSC2CCCCC2)CC1 | inactive | 
CNC(=O)[C@H]1O[C@@H](n2cnc3c(NCc4cc(Cl)ccc4OCc4cc(C)no4)ncnc32)[C@H](O)[C@@H]1N | inactive | 
Cc1cccc([N+](=O)[O-])c1C | inactive | 
CCCCCCCC=O | inactive | 
CNCc1cc(F)ccc1Oc1ccc(Cl)c(Cl)c1 |  | 20 µM (active)
COCCOCCOC | inactive | 
Nc1ccc(S(=O)(=O)c2ccc(N)cc2)cc1 | inactive | 
C[C@]12C=CC(=O)C=C1CC[C@@H]1[C@@H]2C(=O)C[C@@]2(C)[C@H]1CC[C@]2(O)C(=O)CO | inactive | 
Cc1ccc(C(C)C)c(O)c1 | inactive | 
O=C(O)Cc1ccccc1Nc1c(Cl)cccc1Cl | inactive | 
Cc1oc(-c2ccccc2)nc1CCOc1cccc2c1ccn2CCC(=O)O | inactive | 
CC=Cc1ccc(O)c(OC)c1 | inactive | 
CCOC(=O)C(C)(C)Oc1ccc(Cl)cc1 | inactive | 
Cc1ccc(N(C)C)cc1 | inactive | 
CC(C)c1ccc(C(=O)N=C(N)N)cc1S(C)(=O)=O | inactive | 
Cc1cc(NC(=O)C(=O)O)cc(C)c1Oc1ccc(O)c2c1CCC2 | inactive | 
Nc1ccc2c(c1)C(=O)c1ccccc1C2=O | inactive | 
Cc1ccc2ncccc2c1 | inactive | 
CCCCCCCCCCCCCCCCCC(=O)O | inactive | 
CCCCN(CCCC)CCCC | inactive | 
CCCCCCCCCCCCCO |  | 39 µM (active)
CC1(C)CC(N=C=O)CC(C)(CN=C=O)C1 (stereo not given) | inactive | 
NS(=O)(=O)c1cc2c(cc1Cl)NCNS2(=O)=O | inactive | 
COc1ccc(C)cc1N | inactive | 
COc1cc(S(=O)(=O)O)c(C)cc1N=Nc1c(O)ccc2cc(S(=O)(=O)O)ccc12 | inactive | 

Each compound was assayed on Monocyte Chemoattractant Protein-1 (MCP1), CCL2 (gene 6347) (assay: BSK_4H_MCP1: BioMAP Diversity Plus: 4H Assay for Monocyte Chemoattractant Protein-1 (MCP1) Biomarker Activity (AID 2283018)). Conditions: primary human endothelial cells (HUVEC); actives raise or lower the signal.
In short: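 Endothelial cells from umbilical vein were treated with test chemical, then after 24 h MCP-1 levels were quantified by ELISA; endpoint values came from bidirectional fitting with DMSO as baseline of activity.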

Structure (SMILES) | outcome | AC50
Cc1cccc(C)c1O | inactive | 
O=[N+]([O-])C(CO)(CO)CO | inactive | 
Cc1cccc([N+](=O)[O-])c1C | inactive | 
CCCCCCCC=O | inactive | 
CNCc1cc(F)ccc1Oc1ccc(Cl)c(Cl)c1 |  | 11.6 µM (active)
COCCOCCOC | inactive | 
Nc1ccc(S(=O)(=O)c2ccc(N)cc2)cc1 | inactive | 
C[C@]12C=CC(=O)C=C1CC[C@@H]1[C@@H]2C(=O)C[C@@]2(C)[C@H]1CC[C@]2(O)C(=O)CO | inactive | 
Cc1ccc(C(C)C)c(O)c1 | inactive | 
Cc1oc(-c2ccccc2)nc1CCOc1cccc2c1ccn2CCC(=O)O | inactive | 
CC=Cc1ccc(O)c(OC)c1 | inactive | 
CCOC(=O)C(C)(C)Oc1ccc(Cl)cc1 | inactive | 
Cc1cc(NC(=O)C(=O)O)cc(C)c1Oc1ccc(O)c2c1CCC2 | inactive | 
CCCCCCCCCCCCCCCCCC(=O)O | inactive | 
CCCCN(CCCC)CCCC | inactive | 
CCCCCCCCCCCCCO |  | 37.6 µM (active)
NS(=O)(=O)c1cc2c(cc1Cl)NCNS2(=O)=O | inactive | 
